Screening data deposited in PubChem BioAssay by SRMLSC.
This is one part of a sample in which hits are shown more often than they occur.
MRP-1 activ: H69AR viability gain despite doxorubicin, primary screen, MRP-1 activator project, H69AR cells, CellTiter-Glo | 140,000 compounds, 0.61% hits | viability rescue | viability increase, % at 10 µM;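 active = viability gain under doxorubicin at or above a set limit, the compound median plus 3 SD, cut at about 4.7% in these data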;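 also: MRP-1 overexpressing cells given doxorubicin 25 µM after compound pretreatment; 18-22 h compound pretreatment then 72 h with doxorubicin before readout; 0% = doxorubicin-only wells and 100% = vehicle-treated cells without doxorubicin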
MRP reversal: reversal of MRP1-mediated doxorubicin resistance, primary screen, H69AR cells, doxorubicin co-treatment; H69AR cells + 2 uM doxorubicin, CellTiter-Glo, 72 h; differential viability (reversal), % at 10 µM; 85,000 compounds, 0.04% hits;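 active = viability drop by adding the cancer drug above about 55%, with treated viability meeting a 40% cutoff, limit read from the data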;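 also: viability without doxorubicin minus viability with 2 µM doxorubicin for each compound; larger differential means the compound sensitizes cells more to doxorubicin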
Numbers without * were called inactive; . = not tested or not shown.

SMILES | MRP-1 activ | MRP reversal
COc1cc(OC)nc(-n2ncc(Br)c(Br)c2=O)n1 | -6 | .
COc1ccc(NC(=O)CC2C(=O)N(c3ccc(F)cc3)C(=S)N2NC(=O)c2ccccc2)cc1 (stereo not drawn) | 6.4* | .
O=C(COC(=O)c1ccccc1OCC(=O)Nc1ccc(Br)cc1)Nc1ccccc1 | -3 | .
C=CCc1c(C)nc(-c2ccccc2)nc1N/N=C(\C)c1ccccc1 | 5.5* | .
Cc1cccc(CN2C(=O)N/C(=C/c3cc(C)n(-c4cc(C)ccn4)c3C)C2=O)c1 | 1 | .
CCc1nnc(NC(=O)c2ccc(S(=O)(=O)NCC(C)C)cc2)s1 | 9.6* | .
N#CCSc1nc2cc(C(=O)N3CCCC3)ccc2c(=O)n1Cc1ccccc1 | -1 | .
CCn1c(=O)c(C(=O)CN2CCN(S(=O)(=O)c3cc(C)ccc3C)CC2)c(N)n(Cc2ccccc2)c1=O | -2 | .
Cc1ccc(OCc2nnc(SCc3nc4ccccc4[nH]3)n2Cc2ccco2)cc1 | 3 | -5
COC(=O)COc1ccc(/C=N/NC(=O)c2ccc(N(Cc3ccccc3)S(C)(=O)=O)cc2)cc1 | -2 | .
Cc1cc(/C=C2\NC(=O)N(Cc3ccc(Cl)cc3)C2=O)c(C)n1C | 6.2* | .
CN(C)CCNC(=O)/C=N/O | 2 | .
S=C(Nc1ccccc1)c1nc2ccccc2s1 | -3 | .
CCCCCCC(=O)Nc1ccc(C(=O)N/N=C/c2cccnc2)cc1 | 9.9* | .
COc1ccc2nc(/N=C(\N)NC(=O)C(C)(C)C)nc(C)c2c1 | -5 | -20
Cc1ccc(S(=O)(=O)N(C)C)cc1NC(=O)CCNC(=O)c1ccccc1Cl | 0 | .
O=C(COc1ccc(Cl)cc1)NCc1nnc2c3ccccc3c(-c3ccccc3)nn12 | 5.0* | .
COc1ccc(CCNC(=O)c2ccc(CNS(=O)(=O)c3cc(C)ccc3C)cc2)cc1OC | -1 | .
Cc1cccc(NC(=O)CC2SC(=O)N(c3ccccc3)C2=O)c1 (stereo not drawn) | 8.9* | -1
CCC1=NN(C(=O)c2ccc(C)cc2)C(O)(c2ccc(Br)cc2)C1 (stereo not drawn) | 4.9* | .
C=CCSC(=S)NC1CCS(=O)(=O)C1 (stereo not drawn) | -3 | .
CC(/C=N/NC(=O)c1nn(C)c(C)c1Br)=C\c1ccccc1 | 7.7* | .
COc1ccc(C(=O)NCc2ccc3c(c2)OCO3)cc1S(=O)(=O)NCc1ccc(Cl)cc1 | 1 | .
C[C@@H]1C[C@H]2[C@@H]3C[C@H](F)C4=CC(=O)C=C[C@]4(C)[C@@]3(F)[C@@H](O)C[C@]2(C)[C@@]1(O)C(=O)COC(=O)C(C)(C)C | 4 | -11
COCCNC(=S)NC12CC3CC(CC(C3)C1)C2 | -3 | 15
SMILES | MRP-1 activ | MRP reversal
CCCN1C(=O)/C(=N\OCC(=O)NC23CC4CC(CC(C4)C2)C3)c2ccccc21 | 5.7* | .
O=C(NNC(=O)[C@@H]1CCCC[C@@H]1C(=O)O)Nc1ccccc1 | 1 | .
O=C(/C(=C/O)N=Nc1ccccc1)c1ccncc1 | 6.3* | 0
COc1cc(/C=N/NC(=O)CC23CC4CC(CC(C4)C2)C3)cc(Br)c1OCC(=O)N(C)C | -2 | .
Cc1c(C(=O)NN)nc2ccccn12 | 1 | .
O=C(Nc1ncc(Cc2ccccc2Cl)s1)c1ccc(-c2cccc([N+](=O)[O-])c2)o1 | 5.2* | .
C=CCSc1nc2sc(C)c(C)c2c(=O)n1CC=C | 3 | 22
Cc1ccc(N2C(=O)C(NC(=O)c3ccccc3)(C(F)(F)F)C3=C2CC(C)(C)CC3=O)cc1 (stereo not drawn) | -1 | .
CCCN1C(=O)SC(CC(=O)Nc2ccccc2C)C1=O (stereo not drawn) | 1 | -63
CCOc1ccc(C(=O)CC(=O)C(=O)NCCc2ccc(OC)c(OC)c2)cc1 | -3 | .
CC(C)(C)c1ccc(OCC(O)CSc2ncn[nH]2)cc1 (stereo not drawn) | 6.8* | 4
Cc1ccc(Nc2ncccc2C(N)=O)cc1[N+](=O)[O-] | 1 | .
Cc1cccc(C)c1OCc1nnc(NC(=O)CSc2ccc(Cl)cc2)s1 | 1 | .
O=C(Cc1ccc(-n2c(=O)[nH]c3ccsc3c2=O)cc1)N1CCN(c2ccc(Cl)cc2)CC1 | 5.0* | .
COc1ccc2nc(/N=C(\N)NC(=O)N3c4ccccc4Sc4ccccc43)nc(C)c2c1 | -5 | .
CCc1nnc(NC(=O)CSc2nnc(-c3ccc(NS(=O)(=O)c4ccccc4)cc3)o2)s1 | 3 | .
O=C(CC1SC(=O)N(c2ccccc2)C1=O)Nc1ccccc1 (stereo not drawn) | 6.8* | 4
COCC(=O)Nc1nnc(COc2ccc(Cl)cc2)s1 | 5.4* | 1
Cc1ccc(-c2nnn(CC(=O)N(c3ccccc3)C(C(=O)NCC3CCCO3)c3ccc(Cl)cc3)n2)cc1 (stereo not drawn) | 1 | .
CCc1nnc(NC(=O)[C@@H](NC(=O)c2cccc(S(=O)(=O)N(CC)CC)c2)C(C)C)s1 | 5.2* | .
CN1CCN(c2nc(-c3ccccn3)nc3ccccc23)CC1 | -3 | 68*
O=C(Cc1c(C(=O)O)[nH]c2ccc(Cl)cc12)Nc1ccc2c(c1)OCCO2 | -1 | 9
CCOC(=O)C(Oc1ccc2c(-c3ccc(OC)cc3)cc(=O)oc2c1C)c1ccccc1 (stereo not drawn) | 0 | .
COc1ccc(CN=C2NC(=O)CC(C(=O)Nc3ccc(F)cc3)S2)cc1 (stereo not drawn) | 6.7* | .
Cc1cc(N/N=C/c2ccccc2Cl)nc(NCc2ccccc2)n1 | 7.1* | .
SMILES | MRP-1 activ | MRP reversal
Cc1cc(C(=O)Nc2cc(C)n(Cc3ccc(Cl)cc3)n2)no1 | 0 | -3
CCn1c(SCC(=O)N/N=C/c2c[nH]c3ccccc23)nnc1-c1ccc(Cl)cc1 | -3 | .
COc1ccc2oc(C(=O)OCC(=O)NCCN3C(=O)CSC3=O)c(C)c2c1 | 3 | .
CCCCc1nnc(NC(=O)CSc2nc(=O)cc(N)n2-c2ccccc2)s1 | 3 | -4
c1ccc2c(c1)OCCOCCOc1ccccc1OCCOCCO2 | -4 | .
C/C(=N/NC(=O)Cc1ccccc1)c1ccc(C)s1 | 3 | .
O=C(/C=C/c1ccccc1Cl)NCc1cccs1 | -1 | .
C/C(=N\NC(=O)C(N)=O)c1ccc(Br)cc1 | -3 | .
Cc1onc(-c2ccccc2Cl)c1C(=O)Nc1nnc(-c2ccc(F)cc2)s1 | 2 | .
COc1cccc(/C=N/NC(=O)C[n+]2ccccc2)c1O | 1 | .
CCCC1=C(C(=O)OCC)C(c2ccc(OC)c(CSc3ccccn3)c2)C(C#N)=C(N)O1 (stereo not drawn) | -3 | .
Cc1nc2ccccc2c(=O)n1/N=C/c1ccc(N(C)C)cc1 | -3 | 6
CN(c1ccccc1)S(=O)(=O)c1cccc(C(=O)OCC(=O)NCc2ccc3c(c2)OCO3)c1 | 2 | .
CCOCC(=O)N1CCN(c2ccc([N+](=O)[O-])cc2)CC1 | 0 | .
O=C(Cn1c(=O)oc2cc(S(=O)(=O)N3CCCC3)ccc21)NCc1ccccn1 | 5.3* | 2
Nn1c(SCC(=O)Nc2ccccc2F)nc2ccccc2c1=O | 8.8* | 11
CCOc1ccc(-c2nn[nH]n2)cc1 | 0 | -7
O=S(NCc1ccco1)C12CC3CC(CC(C3)C1)C2 (stereo not drawn) | -5 | 7
COc1ccc(-c2nnc(SC(C)C(=O)NNC(=O)c3ccc(C)cc3)o2)cc1 (stereo not drawn) | 4 | .
CCOc1ccc(OCC)c(-c2c(=O)n(OCc3ccc(C(C)(C)C)cc3)c3ccccc3[n+]2[O-])c1 | 6.6* | .
CC(C)N(N=Nc1ccc([N+](=O)[O-])cc1)C(C)C | 4.7* | .
Cc1c(C(=O)OCC(=O)Nc2ccc3c(c2)OCO3)cccc1[N+](=O)[O-] | 0 | .
CCOC(=O)c1ccc(NC(=S)N2CCSC2c2ccc(Br)cc2)cc1 (stereo not drawn) | 0 | .
Cc1ccc(C(=O)Nc2nnc(C)s2)o1 | 9.0* | .
COc1ccc(NC(=O)COC(=O)C2CCC(C(C)(C)C)CC2)c([N+](=O)[O-])c1 (stereo not drawn) | -1 | .
